High-throughput results deposited in PubChem BioAssay by National Center for Advancing Translational Sciences (NCATS).
CtBP-E1A blk: blocks the CtBP interaction with E1A | AlphaScreen GST-E1A/His-CtBP binding, 1536-well; active compounds read low | activity change, % (test concentration not listed) | 340,000 tested, 0.49% active | AID 651724; in the data active = activity change below about -65%; inconclusive = mostly about -30% to -63%; note: % is set by controls: 0 for no effect and ±100 for the full control effect
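GST-E1A and His-tagged CtBP (125 nM each as 5X stock) were preincubated with pin-transferred compound for 2 h at 37 °C in the dark, then glutathione donor and nickel acceptor beads were added for 1 h before AlphaScreen reading.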
JMJD2A Tudor inh: blocks the human JMJD2A Tudor domain | O75164 | AlphaScreen JMJD2A-Tudor / H3K4me3 peptide binding | Potency, µM (top dose mostly 114 µM), for inactives: at the top dose activity change, negative = inhibition, most hits filed as inhibitors | 390,000 tested, 4.4% active | AID 504339; note: potency is the fitted concentration of half-maximal effect; % is set by controls: 0 for no effect and ±100 for the full control effect; nearly all actives have a fitted effect of over 50% in size
G9a block: G9a (human) methyltransferase inhibition; Q96KQ7; G9a H3K9 monomethylation, AlphaScreen, 2 h; Potency, µM (highest dose often 102 µM), without a hit: at the top dose activity, negative = inhibition, most hits filed as inhibitors; 350,000 tested, 8.8% active; AID 504332; note: potency is the fitted concentration of half-maximal effect; % is set by controls: 0 for no effect and ±100 for the full control effect; nearly all actives have a fitted effect of over 75% in size
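Compounds were preincubated with 20 nM G9a for 15 min, after which biotinylated H3K9 peptide (500 nM) and SAM (20 uM) started a 2 h room-temperature reaction. Monomethylated product was quantified by antibody-based AlphaScreen chemiluminescence.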
BAZ2B block: BAZ2B (human) inhibition; Q9UIF8; AlphaScreen BAZ2B-H3K14Ac peptide displacement; Potency, µM (top dose mostly 114 µM), for the others: at the highest dose activity change, negative = inhibition, hits mostly inhibitors; 360,000 tested, 4.4% active; note: potency is the fitted concentration of half-maximal effect; % is set by controls: 0 for no effect and ±100 for the full control effect; nearly all actives have a fitted effect of over 60% in size
Target sequence (Q9UIF8 whole entry, looked up): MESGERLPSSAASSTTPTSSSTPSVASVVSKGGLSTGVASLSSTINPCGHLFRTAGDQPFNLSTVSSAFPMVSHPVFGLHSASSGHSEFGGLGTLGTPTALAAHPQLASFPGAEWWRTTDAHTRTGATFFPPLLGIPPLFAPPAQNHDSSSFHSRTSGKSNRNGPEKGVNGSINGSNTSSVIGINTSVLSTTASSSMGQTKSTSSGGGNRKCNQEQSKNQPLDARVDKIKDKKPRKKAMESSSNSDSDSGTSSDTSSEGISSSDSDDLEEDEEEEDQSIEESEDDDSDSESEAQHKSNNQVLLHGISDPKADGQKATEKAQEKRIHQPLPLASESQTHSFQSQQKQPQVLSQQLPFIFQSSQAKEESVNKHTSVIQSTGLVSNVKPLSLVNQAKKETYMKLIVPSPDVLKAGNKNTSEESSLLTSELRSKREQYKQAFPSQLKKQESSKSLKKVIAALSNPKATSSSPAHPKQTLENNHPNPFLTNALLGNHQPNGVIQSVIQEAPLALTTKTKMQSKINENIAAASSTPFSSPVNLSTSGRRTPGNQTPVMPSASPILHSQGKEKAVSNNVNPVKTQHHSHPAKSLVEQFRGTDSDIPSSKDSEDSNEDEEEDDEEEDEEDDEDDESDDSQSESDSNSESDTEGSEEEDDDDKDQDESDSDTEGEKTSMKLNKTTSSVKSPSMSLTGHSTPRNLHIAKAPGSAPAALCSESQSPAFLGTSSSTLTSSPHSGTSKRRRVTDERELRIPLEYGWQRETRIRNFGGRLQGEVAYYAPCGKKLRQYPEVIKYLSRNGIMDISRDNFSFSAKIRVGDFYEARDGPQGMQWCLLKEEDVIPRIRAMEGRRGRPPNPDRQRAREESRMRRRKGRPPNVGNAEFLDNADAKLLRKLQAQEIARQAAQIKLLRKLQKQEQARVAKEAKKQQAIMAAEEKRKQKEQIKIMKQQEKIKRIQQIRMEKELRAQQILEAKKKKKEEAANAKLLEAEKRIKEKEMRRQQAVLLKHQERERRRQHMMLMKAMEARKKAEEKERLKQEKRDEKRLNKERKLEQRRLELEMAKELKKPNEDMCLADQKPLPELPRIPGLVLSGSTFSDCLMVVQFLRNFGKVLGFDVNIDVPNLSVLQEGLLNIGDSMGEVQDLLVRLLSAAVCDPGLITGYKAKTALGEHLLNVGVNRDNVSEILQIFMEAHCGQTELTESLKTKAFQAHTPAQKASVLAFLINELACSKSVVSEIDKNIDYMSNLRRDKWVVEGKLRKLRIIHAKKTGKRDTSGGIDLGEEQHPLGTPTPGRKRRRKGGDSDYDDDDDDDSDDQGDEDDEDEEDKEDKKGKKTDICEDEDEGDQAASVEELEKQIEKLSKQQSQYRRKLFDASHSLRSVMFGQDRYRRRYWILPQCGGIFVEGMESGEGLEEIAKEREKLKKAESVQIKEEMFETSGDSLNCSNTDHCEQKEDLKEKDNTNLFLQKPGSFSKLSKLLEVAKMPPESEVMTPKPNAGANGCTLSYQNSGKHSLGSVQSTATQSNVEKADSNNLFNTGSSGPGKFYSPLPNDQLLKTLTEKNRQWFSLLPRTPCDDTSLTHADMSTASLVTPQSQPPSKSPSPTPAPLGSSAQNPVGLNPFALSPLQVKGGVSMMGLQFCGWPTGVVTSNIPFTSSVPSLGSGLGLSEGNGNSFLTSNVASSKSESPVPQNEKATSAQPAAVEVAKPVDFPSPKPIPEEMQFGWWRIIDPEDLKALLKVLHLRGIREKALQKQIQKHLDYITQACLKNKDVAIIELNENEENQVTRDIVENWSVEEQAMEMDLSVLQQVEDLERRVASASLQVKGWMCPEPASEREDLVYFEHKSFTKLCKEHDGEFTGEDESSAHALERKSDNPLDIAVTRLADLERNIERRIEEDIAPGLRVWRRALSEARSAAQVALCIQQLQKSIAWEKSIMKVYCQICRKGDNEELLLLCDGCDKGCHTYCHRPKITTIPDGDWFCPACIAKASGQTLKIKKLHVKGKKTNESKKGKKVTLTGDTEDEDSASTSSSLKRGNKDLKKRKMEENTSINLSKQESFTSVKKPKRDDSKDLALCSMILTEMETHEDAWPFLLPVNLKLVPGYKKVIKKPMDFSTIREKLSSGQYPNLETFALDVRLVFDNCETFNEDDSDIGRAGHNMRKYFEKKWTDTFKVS
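Multi-concentration screen (max 110 uM) measuring displacement of acetylated histone H3 peptide from BAZ2B by AlphaScreen, using 50 nM protein, 50 nM peptide and 10 ug/mL streptavidin donor plus Ni-chelate acceptor beads.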
HP1b binding inh: HP1-beta chromodomain-methylated histone interaction inhibition; P83916; AlphaScreen HP1-beta / biotin-H3K9me3 peptide binding; Potency, µM (doses to about 114 µM), for inactives: top-dose activity change, negative = inhibition, most hits filed as inhibitors; 390,000 tested, 0.56% active; AID 540317; note: potency is the fitted concentration of half-maximal effect; nearly all actives have a fitted effect of over 70% in size
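Compound inhibition of the preformed complex between 50 nM HP1-beta and 50 nM biotinylated H3K9me3 peptide was read by AlphaScreen. Buffer was PBS pH 7.4 with 0.01% Tween-20. Incubations ran 30 min at room temperature, with 10 ug/mL donor/acceptor beads.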
Six1-Eya2 blk: inhibitors of human Six1/Eya2 interaction; AlphaScreen GST-Six1/His-Eya2 binding, biochemical; active compounds read low; 360,000 tested, 0.56% active; activity change, % (test concentration not listed); AID 651725; in the data active = activity change below about -65%; inconclusive = mostly about -30% to -63%; note: % is set by controls: 0 for no effect and ±100 for the full control effect
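AlphaScreen with GST-Six1 and His-Eya2 (5X mix: 250 nM and 500 nM), glutathione donor and nickel acceptor beads; buffer 50 mM Tris pH 8.0, 300 mM NaCl, 1 mM TCEP; 1 h at 37 C in the dark.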
Active calls of the source: *; ? = inconclusive; . = not tested or not shown; [ ] = dose if it differs, or a comment. Hits are enriched below; roughly 10% of the tested compounds scored in any of these assays. Unless noted, calls come from the whole dose curve; as a rule, active = well fitted inhibition curve with a large enough effect; inconclusive = small, poorly fitted or top-dose-only effect; inactive = no such curve, though single readings can be large or run the other way.

SMILES	CtBP-E1A blk	JMJD2A Tudor inh	G9a block	BAZ2B block	HP1b binding inh	Six1-Eya2 blk
O=C(/C=C/c1cc(Br)ccc1F)OCC(=O)N1CCCC1	-6	-13%	?	-2%	14%	?
Cc1ccc(C)c(OCCCCCn2ccnc2)c1	-15	?	?	?	1%	-3
CCOc1ccc(Nc2nc(C)c(NC(=O)c3cccc(OC)c3)c(Nc3ccc(OCC)cc3)n2)cc1	.	?	11µM*	?	-9%	.
CC(=O)N(Cc1ccc(F)cc1)C1=C(NCCc2ccccc2)C(=O)c2ccccc2C1=O	?	20µM*	28µM*	14µM*	-68%	?
Cc1sc2ccc3sccc3c2[n+]1C	3	20µM*	3.5µM*	?	4%	4
O=C(C1=C[C@H](C2CCCCC2)C[C@H](OCCCCO)O1)N1CCN(Cc2ccc3c(c2)OCO3)CC1	?	-35%	-2%[59 µM]	?	-4%	-18
CCOC(=O)Cn1nc(C)c(NC(=O)COc2ccc(Cl)cc2C)c1C	.	-10%	0%[59 µM]	-34%	5%	.
N#Cc1nc(Nc2cc(F)cc(F)c2)nc(Nc2cc(F)cc(F)c2)n1	.	-18%	.	.	.	.
O=C(NC(=S)Nc1nc(-c2ccc(Br)cc2)cs1)c1ccco1	3	4%	5%	5%	26%	-2
COc1cccc(/C=N/n2c(-c3cc(C)[nH]n3)n[nH]c2=S)c1OC	.	1.8µM*	.	-36%	4%	0
Cc1cccc(C)c1OCCCN1CCOCC1	11	-15%	35µM*	-23%	-1%	7
Cc1ccccc1CNC(=O)c1ccc2nc(C(C)C)oc2c1	.	9%	-4%[59 µM]	6%	33%[57 µM]	.
COc1ccc(/C=N/N=C2/CC(C)(C)Cc3n[nH]c(=O)cc32)cc1	3	-4%	35µM*	-30%	41%	1
CCOC(=O)CNC(=O)CSc1nc(C(C)C)nc2c1cnn2-c1ccccc1	8	.	.	.	.	0
CCNC(=O)C1CCCN(C(=O)Cc2cccs2)CC1 (stereo not drawn)	9	.	.	.	.	7
O=C1c2cccc3c(O)ccc(c23)C(=O)N1Cc1ccco1	-3	-17%	40µM*	-3%	20%	-5
CS(=O)(=O)Nc1cccc(-c2cnc3ccccc3n2)c1	-12	-14%	45µM*	1%	16%	-6
COc1ccc(CNC(=O)C/C(C)=N/NC(=O)c2cnccn2)cc1	2	-15%	?	?	11%	-1
CC(C)(C)c1ccccc1OCCOCCN1CCCCCC1	-2	-13%	-43%	-38%	16%	-2
Cc1cc(/C=C2\SC(=S)NC2=O)cc(C)c1O	.	-31%	40µM*	?	-6%	-8
COC(=O)c1cn(C(=O)c2cc(OC)cc(OC)c2)c2ccccc12	5	10%	51%	3%	72%	15
COc1ccc(NC(=O)CCC(=O)c2cccs2)cc1Cl	10	-8%	-1%	7%	58%	17
CCOc1cc(/C=N/NC(=O)COc2nc(C)cc(COC)c2C#N)ccc1O	.	-13%	-4%	-2%	32%	?
CCOc1ccc(OCCC(=O)N(CC(=O)Nc2ccccc2C(F)(F)F)Cc2ccco2)cc1	-1	-18%	45µM*	50µM*	6%	-8
COc1ccc(Br)cc1/C=N/N1C(=O)CSC1=S	-27	?	79µM*	?	?	-11
SMILES	CtBP-E1A blk	JMJD2A Tudor inh	G9a block	BAZ2B block	HP1b binding inh	Six1-Eya2 blk
O=C(CCn1c2c(c3ccccc31)CCCC2)NNC(=O)c1ccccc1C(=O)O	-21	-28%	.	71µM*	4%	-9
CC(=O)c1ccc(NC(=O)CNCC(c2ccccc2)N(C)C)cc1 (stereo not drawn)	1	2.8µM*	14µM*	1%	9%	-1
O=C(O)c1ncc(-c2ccccc2)cn1	-16	10µM*	8.9µM*	.	?	-19
CCc1sc(Nc2cccc(Cl)c2)nc1-c1cc2cccc(OC)c2oc1=O	.	-14%	6%[59 µM]	-6%	45%	.
CC(NC(=O)C1CCN(S(=O)(=O)c2ccc3c(c2)NC(=O)CO3)CC1)c1ccccc1 (stereo not drawn)	0	-6%	7%	-10%[57.1 µM]	75%	12
CCN(CC)c1ccc(NC(=O)c2ccc(NC(=O)C3CCCO3)cc2)c(C)c1 (stereo not drawn)	-5	-33%	8.9µM*	-37%	-13%	-14
COc1ccc(-n2ncc(C(=O)N3CCN(C4CCCCC4)CC3)c2C2CCN(C(=O)OC(C)(C)C)CC2)cc1	.	-17%	-7%[59 µM]	2%[57.1 µM]	26%	.
COc1cc(CN2CCCCCC2)cc(Br)c1O	11	22µM*	?	71µM*	?	-4
COc1ccccc1N1CCN(C(=O)c2ccccc2SCC(=O)N2CCCC2)CC1	0	-19%	79µM*	13%	35%	6
COc1ccc(S(=O)(=O)NC2CC2)cc1Br	13	3%	.	2%	35%	1
C/C(=N\NC(=S)Nc1ccc(F)cc1)c1ccc2c(c1)OCCO2	23	32µM*	?	35µM*	?	?
CCOc1cc(/C=N/N=C/c2ccc(O)c(OCC)c2)ccc1O	-8	-23%	15%	3%	23%	-9
Cc1ccc(N(C)S(=O)(=O)c2ccc3[nH]c4c(c3c2)CCCC4)cc1	.	?	?	?	-10%	.
COc1ccc(OC)c(-c2oc3ccccc3c(=O)c2O)c1	1	4%	?	-1%	35%	7
CC(=O)N1CCC2(CC1)CN(c1ccccc1)C2	.	.	1%[12.7 µM]	.	.	.
CC(C)C1C(=O)N(Cc2cn(Cc3ccco3)nn2)CCS(=O)(=O)N1Cc1ccc(-c2ccc(Cl)c(Cl)c2)cc1 (stereo not drawn)	-19	.	.	.	.	-2
Cc1ccc(C)n1/N=C1/NC(=O)CS1	2	79µM*	-50%	-8%	-50%	?
Nc1nc(C23CC4CCC(CC(C4)C2)C3)cs1	2	-24%	?	-9%	-1%	-1
OC(COC(c1ccc(Cl)cc1)c1ccc(Cl)cc1)CN1CCN(c2ccccn2)CC1 (stereo not drawn)	-9	?	?	50µM*	-5%	-15
CSc1cc2c(s1)c1cnn(Cc3cccc(N)c3)c(=O)c1n2C	.	3.5µM*	.	.	.	.
COc1ccc(/C=N/Nc2ncnc3c2[nH]c2ccccc23)c(OC)c1OC	6	-31%	17%[59 µM]	5%	16%	6
CCOC(=O)C1CCCN(C(=O)Cn2sc3nc(C)cc(C)c3c2=O)C1 (stereo not drawn)	-23	5.6µM*	1.6µM*	15%	?	3
